This passage reports binding signal results from PMC5700166.

Holding throughout (assay): protein-binding microarray (PBM); PBM: ~300 nM protein, 6 mM HEPES pH 7.8, 80 mM KCl, 0.5 mM EDTA, 0.5 mM EGTA, 6% glycerol, 35 ng/ul poly-dIdC, 1% milk, 1 h, room temperature; Ap Aiptasia and Nv Nematostella (sea anemones) / Co Capsaspora / Aq Amphimedon (sponge) / Dm Drosophila / Hu human; RHD is the Rel homology domain; high values mean tight binding
Settings in all cases: dsDNA, one strand shown

For one experiment, the target named is T1, GST-Ap-NF-kB RHD (Exaiptasia pallida (Aiptasia), UniProt A0A913YAJ5 2-422).
T1 sequence: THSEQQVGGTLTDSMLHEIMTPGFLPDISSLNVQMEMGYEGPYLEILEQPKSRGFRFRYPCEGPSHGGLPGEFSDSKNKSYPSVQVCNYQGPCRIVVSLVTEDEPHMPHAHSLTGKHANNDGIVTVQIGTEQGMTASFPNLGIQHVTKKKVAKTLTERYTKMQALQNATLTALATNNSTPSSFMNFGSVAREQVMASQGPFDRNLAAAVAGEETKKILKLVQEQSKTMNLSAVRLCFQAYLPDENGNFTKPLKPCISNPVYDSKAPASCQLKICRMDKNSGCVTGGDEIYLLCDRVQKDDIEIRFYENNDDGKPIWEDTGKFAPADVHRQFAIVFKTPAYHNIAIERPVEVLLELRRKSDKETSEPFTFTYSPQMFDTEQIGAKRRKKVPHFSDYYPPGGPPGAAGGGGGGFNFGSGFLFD

The target of experiment [1] is T2, GST-Nv-NF-kB (Cys allele) (Nematostella vectensis, UniProt E5G601 2-411).
T2 sequence: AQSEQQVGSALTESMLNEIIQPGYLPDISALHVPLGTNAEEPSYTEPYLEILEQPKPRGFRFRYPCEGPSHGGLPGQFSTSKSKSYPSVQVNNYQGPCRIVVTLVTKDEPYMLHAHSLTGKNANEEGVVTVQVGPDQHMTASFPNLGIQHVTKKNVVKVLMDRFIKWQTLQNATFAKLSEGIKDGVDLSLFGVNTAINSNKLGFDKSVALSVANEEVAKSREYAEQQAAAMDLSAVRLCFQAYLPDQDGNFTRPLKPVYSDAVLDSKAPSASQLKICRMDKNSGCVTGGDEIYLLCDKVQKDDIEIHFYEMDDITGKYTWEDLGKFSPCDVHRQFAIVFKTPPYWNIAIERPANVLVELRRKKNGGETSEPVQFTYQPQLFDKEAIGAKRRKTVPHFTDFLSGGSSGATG

Experiment [2] concerns the target T3, GST-Nv-NF-kB (Ser allele) (Nematostella vectensis, UniProt A7UNT2 2-411).
T3 sequence: T2 sequence with Q21R, C66S, S207N, E215Q, V217A, E225K, A268E, D399E

For a further experiment, the target named is T4, GST-Co-NF-kB (Capsaspora owczarzaki, UniProt F1ARL5 200-546).
T4 sequence: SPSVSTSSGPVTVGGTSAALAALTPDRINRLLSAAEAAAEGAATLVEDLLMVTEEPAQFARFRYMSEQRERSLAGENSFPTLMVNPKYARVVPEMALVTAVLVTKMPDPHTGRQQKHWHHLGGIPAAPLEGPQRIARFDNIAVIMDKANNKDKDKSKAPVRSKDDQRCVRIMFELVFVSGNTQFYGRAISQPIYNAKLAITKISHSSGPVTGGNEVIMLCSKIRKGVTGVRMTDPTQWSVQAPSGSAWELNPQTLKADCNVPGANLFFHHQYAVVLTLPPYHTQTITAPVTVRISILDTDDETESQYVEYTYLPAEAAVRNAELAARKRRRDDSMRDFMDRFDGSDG

The target of another experiment is T5, GST-Dm-Relish (Drosophila melanogaster, UniProt Q94527 99-473).
T5 sequence: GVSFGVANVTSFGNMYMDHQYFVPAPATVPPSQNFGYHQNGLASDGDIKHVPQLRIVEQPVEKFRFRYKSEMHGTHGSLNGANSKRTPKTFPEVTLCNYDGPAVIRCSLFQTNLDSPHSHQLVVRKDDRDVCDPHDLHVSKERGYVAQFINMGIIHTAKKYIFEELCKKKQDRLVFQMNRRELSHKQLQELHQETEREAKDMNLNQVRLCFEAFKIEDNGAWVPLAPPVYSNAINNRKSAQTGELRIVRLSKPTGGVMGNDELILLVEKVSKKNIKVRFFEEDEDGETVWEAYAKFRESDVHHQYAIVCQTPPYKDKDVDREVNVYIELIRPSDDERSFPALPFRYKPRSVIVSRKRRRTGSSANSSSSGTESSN

In another experiment the target is T6, GST-Aq-NF-kB (Amphimedon queenslandica, UniProt A9Y5G7 2-389).
T6 sequence: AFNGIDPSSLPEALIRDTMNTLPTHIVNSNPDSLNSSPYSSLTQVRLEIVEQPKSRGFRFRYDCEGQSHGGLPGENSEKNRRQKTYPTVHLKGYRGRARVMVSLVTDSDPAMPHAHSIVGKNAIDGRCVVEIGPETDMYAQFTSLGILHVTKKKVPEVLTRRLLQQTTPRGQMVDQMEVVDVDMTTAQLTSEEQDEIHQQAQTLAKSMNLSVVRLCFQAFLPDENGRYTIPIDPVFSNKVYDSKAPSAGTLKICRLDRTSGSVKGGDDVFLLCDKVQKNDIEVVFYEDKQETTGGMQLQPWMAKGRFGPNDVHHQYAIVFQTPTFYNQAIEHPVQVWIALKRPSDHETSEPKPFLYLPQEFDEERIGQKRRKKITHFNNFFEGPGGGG

In the next experiment the target is GST-Hu-p50 (Homo sapiens, UniProt P19838 7-356).
Sequence of GST-Hu-p50 (P19838 7-356): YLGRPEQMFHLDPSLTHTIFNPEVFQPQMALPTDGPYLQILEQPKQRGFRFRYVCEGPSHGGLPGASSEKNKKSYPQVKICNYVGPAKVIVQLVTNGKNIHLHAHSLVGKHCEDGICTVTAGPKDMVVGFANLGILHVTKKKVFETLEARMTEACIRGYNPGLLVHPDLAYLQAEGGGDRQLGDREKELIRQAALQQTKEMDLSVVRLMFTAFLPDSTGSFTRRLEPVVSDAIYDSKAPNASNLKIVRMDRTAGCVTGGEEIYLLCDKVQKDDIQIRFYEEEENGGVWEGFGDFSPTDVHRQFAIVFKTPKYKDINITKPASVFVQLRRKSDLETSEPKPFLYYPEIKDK

Changes are numbered by the printed parent chain.

For “CCGATTAACATCAAGGGGAATTATGATGTTAATCGGGTCTTGATTCGCTTGACGCTGCTG”, the binding signal with GST-Ap-NF-kB RHD amounted to 7.82 z-score; in experiment [1], 10.5 z-score; in experiment [2], 11.4 z-score; with GST-Co-NF-kB it was 6.37 z-score; with GST-Dm-Relish, 7.09 z-score; with GST-Aq-NF-kB, 7.24 z-score. Further, the binding signal with GST-Hu-p50 is 7.43 z-score.
For the sequence “CCGATTAACATCAGGGGAGAAACTGATGTTAATCGGGTCTTGATTCGCTTGACGCTGCTG”, the binding signal turned out to be 4.39 z-score with GST-Ap-NF-kB RHD; 4.53 z-score in experiment [1]; 5.55 z-score in experiment [2]; 7.07 z-score with GST-Co-NF-kB; 5.35 z-score in the experiment with GST-Dm-Relish; 3.64 z-score in the experiment with GST-Aq-NF-kB. Moreover, the binding signal with GST-Hu-p50 amounted to 4.05 z-score.
On to “CCGATTAACATCACATGGGAATCTGATGTTAATCGGGTCTTGATTCGCTTGACGCTGCTG”, for which the binding signal with GST-Ap-NF-kB RHD turned out to be 1 z-score; in experiment [1], 2.19 z-score; in experiment [2], 2.46 z-score; in the experiment with GST-Co-NF-kB, 1.08 z-score; with GST-Dm-Relish it was 1.82 z-score; with GST-Aq-NF-kB, 1.14 z-score. In addition, the binding signal with GST-Hu-p50 amounted to 1.59 z-score.
In the case of “CCGATTAACATCAAAGTATCCCCTGATGTTAATCGGGTCTTGATTCGCTTGACGCTGCTG”, the binding signal stood at 6.1 z-score with GST-Ap-NF-kB RHD; 5.64 z-score in experiment [1]; 7.21 z-score in experiment [2]; 5.48 z-score with GST-Co-NF-kB; 3.47 z-score with GST-Dm-Relish; 4.4 z-score with GST-Aq-NF-kB. Further, in the experiment with GST-Hu-p50, the binding signal was found to be 4.64 z-score.
“CCGATTAACATCAGGGGTTTCTATGATGTTAATCGGGTCTTGATTCGCTTGACGCTGCTG”: the binding signal is 5.36 z-score in the experiment with GST-Ap-NF-kB RHD; 4.73 z-score in experiment [1]; 4.67 z-score in experiment [2]; 1.76 z-score with GST-Co-NF-kB; 5.29 z-score in the experiment with GST-Dm-Relish; 4.5 z-score in the experiment with GST-Aq-NF-kB. Moreover, the binding signal in the experiment with GST-Hu-p50 is 5.3 z-score.
“CCGATTAACATCAGATACTCCCCTGATGTTAATCGGGTCTTGATTCGCTTGACGCTGCTG”: the binding signal with GST-Ap-NF-kB RHD was 5.47 z-score; in experiment [1], 4.28 z-score; in experiment [2], 4.21 z-score; with GST-Co-NF-kB it was 4.31 z-score; with GST-Dm-Relish, 1.86 z-score; with GST-Aq-NF-kB, 4.46 z-score. Also, the binding signal with GST-Hu-p50 turned out to be 3.57 z-score.
On to “CCGATTAACATCAGGGAAAGTACTGATGTTAATCGGGTCTTGATTCGCTTGACGCTGCTG”, for which the binding signal with GST-Ap-NF-kB RHD is 3.95 z-score; in experiment [1], 6.4 z-score; in experiment [2], 6.18 z-score; with GST-Co-NF-kB, 2.93 z-score; with GST-Dm-Relish, 8.65 z-score; in the experiment with GST-Aq-NF-kB it was 7.76 z-score. Further, the binding signal with GST-Hu-p50 came to 5.43 z-score.
On to “CCGATTAACATCACTTTTTCCCCTGATGTTAATCGGGTCTTGATTCGCTTGACGCTGCTG”, for which the binding signal was 6.12 z-score in the experiment with GST-Ap-NF-kB RHD; 7.44 z-score in experiment [1]; 9.65 z-score in experiment [2]; 10.6 z-score with GST-Co-NF-kB; 3.45 z-score with GST-Dm-Relish; 4.94 z-score in the experiment with GST-Aq-NF-kB. Besides, the binding signal with GST-Hu-p50 is 5.64 z-score.
“CCGATTAACATCAGGGGAAAACCTGATGTTAATCGGGTCTTGATTCGCTTGACGCTGCTG”: the binding signal was 9.38 z-score with GST-Ap-NF-kB RHD; 10.6 z-score in experiment [1]; 11.5 z-score in experiment [2]; 7.99 z-score in the experiment with GST-Co-NF-kB; 8.9 z-score with GST-Dm-Relish; 9.77 z-score with GST-Aq-NF-kB. Moreover, the binding signal in the experiment with GST-Hu-p50 is 6.91 z-score.
As for “CCGATTAACATCAGGAAGCCCCCTGATGTTAATCGGGTCTTGATTCGCTTGACGCTGCTG”, the binding signal in the experiment with GST-Ap-NF-kB RHD is 6.62 z-score; in experiment [1], 5.72 z-score; in experiment [2], 3.93 z-score; with GST-Co-NF-kB, 1.49 z-score; in the experiment with GST-Dm-Relish, 7.8 z-score; in the experiment with GST-Aq-NF-kB it was 7.03 z-score. Moreover, the binding signal with GST-Hu-p50 worked out at 5.74 z-score.
Regarding “CCGATTAACATCAGGAAAACCCCTGATGTTAATCGGGTCTTGATTCGCTTGACGCTGCTG”, the binding signal worked out at 8.2 z-score with GST-Ap-NF-kB RHD; 8.89 z-score in experiment [1]; 6.66 z-score in experiment [2]; 2.41 z-score with GST-Co-NF-kB; 8.77 z-score with GST-Dm-Relish; 9.24 z-score in the experiment with GST-Aq-NF-kB. Further, the binding signal with GST-Hu-p50 came to 7.4 z-score.
As to “CCGATTAACATCAAGAAGTCCCCTGATGTTAATCGGGTCTTGATTCGCTTGACGCTGCTG”, the binding signal in the experiment with GST-Ap-NF-kB RHD amounted to 7.72 z-score; in experiment [1] it was 7.86 z-score; in experiment [2], 7.55 z-score; in the experiment with GST-Co-NF-kB it was 3.14 z-score; with GST-Dm-Relish, 7.58 z-score; in the experiment with GST-Aq-NF-kB it was 6.79 z-score. The same sequence displayed a binding signal with GST-Hu-p50 of 6.73 z-score.
